Shown are actives, neighbours in structure and some others; about 15% of the full set was active somewhere.
Sm TGR block: S. mansoni TGR enzyme inhibition | AID 485364 | Potency, µM (doses to about 114 µM), for inactives: top-dose activity change, negative = inhibition, usual class: inhibitors | 360,000 compounds, 3% hits | purified TGR, DTNB reduction, TNB absorbance 405 nm | Q962Y6; further: potency means the concentration at half of the fitted maximal effect; on the % scale 0 is the no-effect control and ±100 the full control effect; nearly all actives have a fitted effect of over 60% in size
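Kinetic colorimetric format: TGR-catalysed, NADPH-driven DTNB reduction monitored via TNB absorbance. Enzyme dispensed at 20 nM; compound exposure 15 min at room temperature before reaction start.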
SARS PLpro yeast: SARS-CoV PLP inhibition in yeast. S. cerevisiae expressing SARS-CoV PLpro, growth rescue. Potency, µM (doses to about 32.9 µM), for the others: top-dose activity, positive = growth rescue, usual class: activators. 330,000 compounds, 0.19% hits. AID 485353; calls by dose curve; further: potency means the concentration at half of the fitted maximal effect; 0% is about no effect; nearly all actives have a fitted effect of over 55% in size
Pf growth 48h: inhibits P. falciparum growth in the first generation, 48 h | P. falciparum luciferase growth in erythrocytes, 48 h | 310,000 compounds, 5.9% hits | Potency, µM (titrated, usually from 28.7 µM), for the others: at the top dose activity change, negative = inhibition, hits mostly inhibitors; further: potency means the concentration at half of the fitted maximal effect; on the % scale 0 is the no-effect control and ±100 the full control effect
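Read-out is firefly luciferase luminescence from an integrated reporter in P. falciparum, so falling signal marks reduced parasite growth. Infected erythrocytes were at 2% hematocrit and 0.1% parasitemia (final) in Albumax-supplemented RPMI 1640.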
HCV inh: inhibitors of hepatitis C virus infection; Potency, µM (highest dose often 41.8 µM), inactives show at the highest dose activity change, negative = inhibition, most hits filed as inhibitors; AID 651820; 340,000 compounds, 3.4% hits; Huh7.5.1 HCVcc-Cre infection, luciferase reporter, 44 h; further: potency means the concentration at half of the fitted maximal effect; on the % scale 0 is the no-effect control and ±100 the full control effect
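HCVcc-Cre virus at an moi near 0.5 was added right after compound to cells cultured 4 h from seeding (1,000 cells/well). Luciferase activity was determined 44 h later, 15 min after substrate addition at RT.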
Pf growth 96h: inhibits malaria parasite growth, 96 h. P. falciparum luciferase reporter growth, 96 h. 320,000 compounds, 6.9% hits. Potency, µM (highest dose often 28.7 µM), for inactives: at the top dose activity change, negative = inhibition, actives largely listed as inhibitors; further: potency means the concentration at half of the fitted maximal effect; on the % scale 0 is the no-effect control and ±100 the full control effect
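Two parasite generations (96 h, 37 C, 5% CO2) of compound exposure in infected erythrocytes (0.05% parasitemia, 2% hematocrit). Luciferase-reporter P. falciparum; decreased luminescence indicates inhibited growth, aimed at apicoplast-acting delayed death.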
HCMV antiviral: blocks human cytomegalovirus replication; activity change, negative = inhibition, % at 57.5 µM; HFF cells, HCMV-luciferase reporter, 72 h; stronger effect = lower value; 410,000 compounds, 4.5% hits; in the data active means activity change below about -60%; inconclusive means no clear call, values can overlap the other calls; inactive means above about -39%; further: on the % scale 0 is the no-effect control and ±100 the full control effect
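Two-dose cell screen: HFF monolayers treated with compounds and infected with luciferase-expressing HCMV at 1 PFU/cell, 72 h at 37C, then lysed for luciferase measurement.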
An asterisk follows results filed as active; [ ] = another dose, or the depositor's remark. Unless noted, the call rests on the fitted dose curve; in most records, active means well fitted curve in the direction sought with a large enough effect; inconclusive means small, poorly fitted or top-dose-only effect, or another doubt; inactive means no such curve, though single readings can be large; an effect the other way counts as inactive or inconclusive.

How did Cc1occc1-c1nnc(SCC(=O)NCCc2ccccc2)n1C(C)c1ccccc1 (stereo not given) do in these assays?
Sm TGR block: -7%; SARS PLpro yeast: -1%; Pf growth 48h: inconclusive; HCV inh: -22%; Pf growth 96h: 8.3µM*; HCMV antiviral: 37

How did COC(=O)c1cc(NC(=O)c2ccc(-c3ccccc3)cc2)ccc1Cl do in these assays?
Sm TGR block: -3%; SARS PLpro yeast: -21%; Pf growth 48h: -2%; HCV inh: 10µM*; Pf growth 96h: -10%; HCMV antiviral: -23

How did NC(=O)CC(NC(=O)c1ccccc1)c1ccc(NCc2ccccc2)c([N+](=O)[O-])c1 (stereo not given) do in these assays?
Sm TGR block: 11%; SARS PLpro yeast: 0%; Pf growth 48h: inconclusive; HCV inh: 10µM*; Pf growth 96h: 9.3µM*; HCMV antiviral: 5

How did CC(=O)c1c(O)c2ccccc2n(Cc2ccccc2)c1=O do in these assays?
Sm TGR block: -10%; SARS PLpro yeast: -2%; Pf growth 48h: inconclusive; HCV inh: -30%; Pf growth 96h: 13µM*; HCMV antiviral: 147

How did COc1ccc2c(c1)c1c(c(=O)n(-c3ccccc3C)c(=O)n1CC(=O)NCc1ccc(C)cc1)n2C do in these assays?
Sm TGR block: 4%; HCMV antiviral: inconclusive

How did COc1cccc(C(=O)NCC(c2ccc(N(C)C)cc2)N2CCc3ccccc32)c1OC (stereo not given) do in these assays?
Sm TGR block: 42%; HCMV antiviral: -13

How did COc1ccc(CNc2nc3ccccc3n2C)c(O)c1 do in these assays?
Sm TGR block: 1%; SARS PLpro yeast: -1%; Pf growth 48h: 0%; HCV inh: -2%; Pf growth 96h: -7%; HCMV antiviral: 85

Results for Cc1cc(C)c(S(=O)(=O)c2ccc(Cl)cc2)c(Cl)n1 ?
Sm TGR block: 8%; SARS PLpro yeast: 3%; Pf growth 48h: inconclusive; HCV inh: -9%; Pf growth 96h: -2%; HCMV antiviral: inconclusive

How did O=C(NCC(c1cccs1)N1CCOCC1)C1CCN(S(=O)(=O)c2c(Cl)cccc2Cl)CC1 (stereo not given) do in these assays?
Sm TGR block: 1%; SARS PLpro yeast: -6%; Pf growth 48h: 13µM*; HCV inh: inconclusive; Pf growth 96h: inconclusive; HCMV antiviral: -24

How did O=C1c2ccccc2C(=O)N1Cc1ccco1 do in these assays?
Sm TGR block: 1%; SARS PLpro yeast: 1%; Pf growth 48h: 12%; HCV inh: 11%; Pf growth 96h: inconclusive; HCMV antiviral: -9

What do the screens show for `CC(C)(C)c1ccc(C(=O)NNc2ncnc3c2cnn3-c2ccc(Cl)cc2)cc1`?
Sm TGR block: 4%; HCMV antiviral: -36

How did O=C(CCNS(=O)(=O)c1ccc(Br)cc1)N1CCCCCCC1 do in these assays?
Sm TGR block: -2%; SARS PLpro yeast: inconclusive; Pf growth 48h: 22%; HCV inh: 11%; Pf growth 96h: 2%; HCMV antiviral: -16

What do the screens show for `C/C(=N\NC(=O)COc1cccc(C)c1)c1ccc2ccccc2c1O`?
Sm TGR block: -2%; SARS PLpro yeast: -1%; Pf growth 48h: inconclusive; HCV inh: 11µM*; Pf growth 96h: 2.6µM*; HCMV antiviral: -77*

How did O=c1c2c3c(sc2nc(NCCO)n1CCc1ccccc1)CCCCC3 do in these assays?
Sm TGR block: -1%; SARS PLpro yeast: -37%; Pf growth 48h: inconclusive; HCV inh: -17%; Pf growth 96h: inconclusive; HCMV antiviral: -35

Results for COc1ccc(CN(C(=O)c2ccc(-c3ccccc3)[nH]2)C(C(=O)NCC2CCCO2)c2ccc(C)o2)cc1 (stereo not given) ?
Sm TGR block: -22%; SARS PLpro yeast: -9%; Pf growth 48h: 8.3µM*; HCV inh: -19%; Pf growth 96h: 6.6µM*; HCMV antiviral: 0

How did O=C(Nc1ccn(Cc2c(F)c(F)cc(F)c2F)n1)c1cccc(Cn2cc([N+](=O)[O-])cn2)c1 do in these assays?
Sm TGR block: 7%; SARS PLpro yeast: 7%; HCV inh: -19%; Pf growth 96h: 9.3µM*; HCMV antiviral: 58

How did O=C(NCc1ccco1)c1cccn2c(=O)c3cc4ccccc4cc3nc12 do in these assays?
Sm TGR block: 0%; SARS PLpro yeast: -4%; Pf growth 96h: inconclusive

Results for COc1ccc(-c2csc(N(CCc3ccccc3)C(=O)COc3ccccc3)n2)cc1 ?
Sm TGR block: -24%; SARS PLpro yeast: 3%; Pf growth 48h: inconclusive; HCV inh: 0%; Pf growth 96h: -144%; HCMV antiviral: 5

How did Oc1cc2c(cc1CN1CCc3ccccc3C1)OCO2 do in these assays?
Sm TGR block: 2.5µM*; SARS PLpro yeast: 6%; Pf growth 48h: -7%; HCV inh: 10%; Pf growth 96h: inconclusive; HCMV antiviral: 1

How did CN(Cc1ccccc1F)c1cc2c(c3c1ccn3C)C1CCC2C1 (stereo not given) do in these assays?
HCMV antiviral: 1

How did Clc1cccc(CNc2cc(-c3ccccc3)nc3nncn23)c1 do in these assays?
Sm TGR block: -1%; HCMV antiviral: -62*

How did CC(=O)c1cnc(-c2ccccn2)s1 do in these assays?
Sm TGR block: 2%; SARS PLpro yeast: 3%; Pf growth 48h: 10µM*; HCV inh: 3%; Pf growth 96h: inconclusive; HCMV antiviral: 81

What do the screens show for `Cc1c(C(=O)NCc2ccc3c(c2)OCO3)oc2ccc(S(=O)(=O)N3CCCC3)cc12`?
Sm TGR block: 1%; SARS PLpro yeast: -4%; Pf growth 48h: 12µM*; HCV inh: inconclusive; Pf growth 96h: inconclusive; HCMV antiviral: -6

How did COc1ccc(-c2cc3nc(-c4ccccc4)cc(N4CCC5(CC4)OCCO5)n3n2)cc1 do in these assays?
Sm TGR block: -8%[11.4 µM]; SARS PLpro yeast: -11%; HCV inh: inconclusive; Pf growth 96h: 50%; HCMV antiviral: -37

Results for Cc1ccc(-c2nn(-c3cccc([N+](=O)[O-])c3)c3c2cnc2ccc(F)cc23)cc1 ?
Sm TGR block: -2%; HCMV antiviral: 6

What do the screens show for `CC(NC(=O)c1ccc(NC(=O)c2nsc3ccccc23)cc1)c1ccccc1` (stereo not given)?
Sm TGR block: 5%; HCMV antiviral: 53
